# From PubChem
# Most compounds without a hit are left out; they make up all but 6.1% or so of the library.
# TGFb inhibitor = qHTS for Inhibitors of TGF-b; 1.2% of 410,000 active; HepG2 CAGA-GFP TGF-b/SMAD3 reporter, GFP fluorescence, 18 h; TGF-beta stimulated, 500 pg/mL final; Potency, µM (titrated, usually from 46.1 µM), for inactives: at the highest dose activity, negative = inhibition, most hits filed as inhibitors; also: % is scaled to controls: 0 for no effect and ±100 for the full control effect; nearly all actives have a fitted effect of over 65% in size
#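 Inhibition was scored as loss of TGF-beta-induced (500 pg/mL final, 18 hours, 37 degrees C) GFP in HEPG2 cells carrying a CAGA-GFP reporter, in DMEM with 1% FBS. Well GFP was summed per cell; Activity was normalised to unstimulated and stimulated DMSO wells, then concentration-response fitting.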
# Gal4-VP16 FLuc = VP16 counterscreen qHTS for inhibitors of ROR gamma transcriptional activity; Drosophila S2 Gal4-VP16 UAS-luciferase, luminescence, 20 h; Potency, µM (top dose mostly 53.6 µM), for the others: at the highest dose activity, negative = inhibition, hits mostly inhibitors; 3.5% of 310,000 active;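 also: Gal4-VP16 expression switched on by copper sulfate through the metallothionein promoter; % is scaled to controls: 0 for no effect and ±100 for the full control effect; nearly all actives have a fitted effect of over 50% in size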
# ATXN2 expr inh = Primary qHTS for Inhibitors of ATXN expression; HEK-293 ATXN2-luciferase reporter, luminescence, 24 h; Potency, µM (top dose mostly 57 µM), inactives show at the highest dose activity change, negative = inhibition, hits mostly inhibitors; 0.72% of 360,000 active; also: % is scaled to controls: 0 for no effect and ±100 for the full control effect; nearly all actives have a fitted effect of over 55% in size
#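 ATXN2-luciferase reporter cells (luciferase flanked by upstream and downstream ATXN2 gene portions) were treated 24 h at 37 °C with compounds at up to 57 uM. SteadyGlo luminescence gave expression; GF-AFC fluorescence gave viability.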
# HepG2 tox = qHTS for Inhibitors of TGF-b: Cytotox Counterscreen; HepG2 CAGA-GFP viability, ATP luminescence, 18 h; Potency, µM (highest dose often 46.1 µM), for the others: at the highest dose activity change, negative = cytotoxicity, hits mostly cytotoxic; 0.76% of 410,000 active; AID 588856, 2011
#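 CellTiter-Glo luminescence gave cytotoxicity after 18 hours at 37 degrees C. The cells were HepG2 CAGA-GFP in 1% FBS DMEM, stimulated with 500 pg/mL TGF-beta after compound addition. %Activity was normalised to no-cell wells (complete cell-killing) and DMSO (no toxicity), and curves were fitted and classified.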
# ATXN viability = Viability Counterscreen for Primary qHTS for Inhibitors of ATXN expression; S2 cells (HEK-293 line with an ATXN2-luciferase reporter) viability, CellTiter-Fluor protease fluorescence, 24 h; AID 651635, 2014; Potency, µM (doses to about 56.7 µM), usual class: cytotoxic; 0.49% of 400,000 active; also: nearly all actives have a fitted effect of over 40% in size
# RORg inh = qHTS for inhibitors of ROR gamma transcriptional activity; Nuclear receptor ROR-gamma (Mus musculus), P51450; Drosophila S2 Gal4-RORgamma UAS-luciferase reporter, 20 h; Potency, µM (highest dose often 53.6 µM), for the others: top-dose activity change, negative = inhibition, most hits filed as inhibitors; 5.4% of 310,000 active; also: % is scaled to controls: 0 for no effect and ±100 for the full control effect; nearly all actives have a fitted effect of over 60% in size
# Target sequence (P51450 whole entry, looked up, the tested form may be a part): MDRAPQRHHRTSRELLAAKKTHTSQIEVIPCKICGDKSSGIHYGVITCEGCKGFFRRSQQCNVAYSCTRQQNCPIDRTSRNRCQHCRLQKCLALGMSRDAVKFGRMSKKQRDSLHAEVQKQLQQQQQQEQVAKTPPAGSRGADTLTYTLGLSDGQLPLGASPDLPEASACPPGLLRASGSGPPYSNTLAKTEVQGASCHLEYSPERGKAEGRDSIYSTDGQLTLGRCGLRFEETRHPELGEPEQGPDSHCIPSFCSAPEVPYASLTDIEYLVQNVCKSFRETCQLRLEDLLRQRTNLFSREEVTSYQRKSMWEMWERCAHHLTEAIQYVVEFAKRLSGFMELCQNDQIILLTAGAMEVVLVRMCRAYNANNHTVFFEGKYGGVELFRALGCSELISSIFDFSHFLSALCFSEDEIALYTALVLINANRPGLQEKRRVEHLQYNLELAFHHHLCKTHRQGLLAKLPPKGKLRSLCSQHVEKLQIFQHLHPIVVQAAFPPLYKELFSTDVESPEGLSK
#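 Read-out: Photinus luciferase luminescence; inhibitors lower reporter signal. Insect Schneider cells with Gal4-ROR gamma fusion under metallothionein promoter, UAS reporter; 700 uM final copper sulfate induction, 20 hr, ambient temperature.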
# * marks the source's active call; other numbers are inactive results; i = inactive; ? = inconclusive; · = no result given; ! = not active in a repeat; [ ] = dose if it differs, or a comment. Calls follow the shape of the dose curve; as a rule, active = well fitted curve in the direction sought with a large enough effect; inconclusive = small, poorly fitted or top-dose-only effect, or another doubt; inactive = no such curve, though single readings can be large; an effect the other way counts as inactive or inconclusive. Potency is read from the fitted curve at half-maximal effect.
SMILES,TGFb inhibitor,Gal4-VP16 FLuc,ATXN2 expr inh,HepG2 tox,ATXN viability,RORg inh
O=C(CCCc1nc(-c2ccc(Cl)cc2)no1)NCC1CCCO1 (centres undefined),-8%,13µM*,-29%,-4%,i,4%
CCOC(=O)[C@]1(C#N)[C@@H]2C=CC(C(C)=O)=CN2[C@@H](C(N)=O)[C@@H]1c1ccsc1,14%,20µM*,1%,-1%,?,29%
O=C(c1ccc2c(c1)OCO2)C1CCCN(Cc2ccccn2)C1 (centres undefined),-18%,?,1%,-3%,i,3.2µM*
O=[N+]([O-])/N=C1\NCCN1Cc1ccc(Cl)nc1,·,·,8%,·,i,·
COC(=O)C(O)(c1ccc(N=Cc2ccccc2O)c(C)c1)C(F)(F)F (centres undefined),12%,0%,11%,5%,i,-7%
Cc1occc1C(=O)Nc1cccc(-c2nc(CNC(=O)c3cccc(C#CC(C)(C)O)c3)c(C)o2)c1,·,·,·,·,32µM*,·
ClC(Cl)(Cl)C(Cl)(Cl)Cl,·,2%,·,·,·,2%
O=C1NCN(c2ccccc2)C12CCN(C(c1cc3ccccc3o1)c1nnnn1C1CCCC1)CC2 (centres undefined),?,·,?,0%,?,·
Cc1ccc(S(=O)(=O)N(CC(=O)NCCSc2ccc(Cl)cc2)c2ccccc2C)cc1,?,·,-22%,-11%,?,·
Cc1ccc(Cn2nc(C)c(C=O)c2Cl)cc1,-23%,-11%,13%,3%,?,0%
COC(=O)[C@@H]1[C@@H](O)[C@@]2(O)c3c(OC)cc(OC)cc3O[C@@]2(c2ccc(OC)cc2)[C@H]1c1ccccc1,·,0.1µM*,·,·,·,0.4µM*
CCC1CN2CCC1CC2C(Oc1cc2ccccc2c2ccccc12)c1ccnc2ccc(O)cc12 (centres undefined),·,-3%[10 µM],·,·,·,1%[10 µM]
C/C(=N\NC(=O)c1ccncc1)c1c(O)n(Cc2ccccc2)c(=O)[nH]c1=O,0%,?,-2%,1%,i,14%
C/C(=N\NC(=O)c1ccccc1Cl)c1c(O)n(C2CCCCC2)c(=O)[nH]c1=O,-3%,11µM*,6%,-7%,i,7.1µM*
COc1cc([N+](=O)[O-])c2ncccc2c1[N+](=O)[O-],1%,·,?,-69%,?,·
Nc1ccc(CC(N)c2csc(Nc3ncccn3)n2)cc1 (centres undefined),-5%,·,-24%,-4%,i,·
CCOC(=O)[C@]12Cc3cc(OC)ccc3[C@H]1N(CC(=O)OC)C(=O)c1cc(OC)ccc12,·,·,20µM*,·,13µM*,·
CC(C)N(CCNC(=O)CN1CCCC1=O)C(C)C,·,·,0%,·,·,·
CC(=O)O[C@H]1C[C@@H]2OC3C=C(C)CCC3(C)[C@@]1(C)[C@@]21CO1 (some centres undefined),1.3µM*,·,?,2%,?,·
CC(=O)N1CCN(Cc2ccc(Cl)nc2)CC1,21%,2%,-18%,17%,?,-34%
CN1[C@H]2CC[C@@H]1[C@@H](C(=O)O)[C@@H](OC(=O)c1ccccc1)C2,·,·,·,·,i,·
COC(=O)C1C(c2ccccc2)C2C(=O)c3c(OC)cc(OC)cc3O[C@@]12c1ccc(OC)cc1 (some centres undefined),·,-10%[10 µM],·,·,·,4%[10 µM]
CCOc1cncc(/C=C/CCNC)c1,·,-6%,·,·,·,4%
C[C@@H]1CN([C@H](C)CO)C(=O)CCCn2nncc2CO[C@@H]1CN(C)C(=O)Nc1ccc(N2CCCCC2)cc1,-2%,·,9%,-11%,?,·
CC1CC2OC2/C=C\C=C/C(=O)Cc2c(Cl)c(O)cc(O)c2C(=O)O1 (centres undefined),·,10µM*,·,·,·,7.9µM*
C/C(=N\NC(=O)c1ccccc1O)c1c(O)n(C2CCCCC2)c(=O)[nH]c1=O,30%,11µM*,·,5%,i,5µM*
O=C1NC(=O)N(Cc2ccco2)C(=O)/C1=C/C=C/c1ccco1,7.1µM*,3%,?,-25%,?,4%
